# Results published in PubChem BioAssay (EPA / NIEHS).
# Results filed as inconclusive are left out. Activity calls are given as the source filed them. How the source made its calls: active means hit-call score of the fitted dose curve at least 0.9, where 1 is the maximum; inconclusive means response in the unintended direction; inactive means score below 0.9.
# Biological target: Glucocorticoid receptor (Homo sapiens) (UniProt P04150)
# Test: ATG_GR_TRANS: Attagene TRANS-FACTORIAL HepG2 Assay for human Glucocorticoid Receptor (GR) (AID 2282978);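 further: activators score as hits since higher reporter transcript over DMSO is fitted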
# Conditions: HepG2 Attagene TRANS GR reporter, mRNA transcription
# In short: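 In this trans-factorial format, exogenous NR-GAL4 chimeric proteins in transfected HepG2 cells regulate GAL4-UAS reporter transcription. After 24 h treatment, reporter mRNA induction relative to DMSO is read by RT-PCR and capillary electrophoresis.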
# Glucocorticoid receptor (Homo sapiens), sequence (P04150 whole entry, looked up): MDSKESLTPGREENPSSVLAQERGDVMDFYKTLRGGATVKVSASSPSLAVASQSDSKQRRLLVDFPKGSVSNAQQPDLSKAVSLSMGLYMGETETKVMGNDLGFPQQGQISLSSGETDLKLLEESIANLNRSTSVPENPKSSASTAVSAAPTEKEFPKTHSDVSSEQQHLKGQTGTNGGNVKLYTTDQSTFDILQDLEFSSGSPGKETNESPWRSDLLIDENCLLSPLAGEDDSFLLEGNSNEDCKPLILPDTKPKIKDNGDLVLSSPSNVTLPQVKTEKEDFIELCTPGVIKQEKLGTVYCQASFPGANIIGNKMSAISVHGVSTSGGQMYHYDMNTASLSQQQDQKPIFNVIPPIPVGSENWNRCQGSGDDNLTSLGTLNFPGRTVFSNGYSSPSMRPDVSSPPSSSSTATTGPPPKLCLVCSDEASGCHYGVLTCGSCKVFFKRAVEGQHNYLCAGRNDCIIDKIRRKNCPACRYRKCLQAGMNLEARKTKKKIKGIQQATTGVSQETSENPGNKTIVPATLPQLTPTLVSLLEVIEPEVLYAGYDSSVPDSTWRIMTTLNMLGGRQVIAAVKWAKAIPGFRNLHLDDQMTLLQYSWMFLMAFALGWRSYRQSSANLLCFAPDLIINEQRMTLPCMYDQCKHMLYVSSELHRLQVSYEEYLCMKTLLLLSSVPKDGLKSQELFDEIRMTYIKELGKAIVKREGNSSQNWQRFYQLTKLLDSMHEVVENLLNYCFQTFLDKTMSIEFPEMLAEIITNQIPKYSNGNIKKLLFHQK
row,SMILES,outcome
1,CCCCN(CC)c1c([N+](=O)[O-])cc(C(F)(F)F)cc1[N+](=O)[O-],inactive
2,CCc1cnc(C2=NC(C)(C(C)C)C(=O)N2)c(C(=O)O)c1 (stereo unspecified),inactive
3,COc1cc(OC)nc(Sc2cccc(Cl)c2C(=O)O)n1,inactive
4,COP(=O)(NC(C)=O)SC (stereo unspecified),inactive
5,COP(=O)(OC)SCn1c(=O)oc2cc(Cl)cnc21,inactive
6,CCc1cccc(CC)c1N(COC)C(=O)CCl,inactive
7,CCOP(=S)(Oc1cnc(C(C)(C)C)nc1)OC(C)C (stereo unspecified),inactive
8,CCCSP(=O)(OCC)SCCC,inactive
9,O=[N+]([O-])c1cc(C(F)(F)F)c(Cl)c([N+](=O)[O-])c1Nc1ncc(C(F)(F)F)cc1Cl,inactive
10,CNc1cnn(-c2cccc(C(F)(F)F)c2)c(=O)c1Cl,inactive
11,CCOP(=O)(NC(C)C)Oc1ccc(SC)c(C)c1 (stereo unspecified),inactive
12,CCCOc1nn(C(=O)NS(=O)(=O)c2ccccc2C(=O)OC)c(=O)n1C,inactive
13,CCCCSP(=O)(SCCCC)SCCCC,inactive
14,N#CSCSC#N,inactive
15,COP(=O)(OC)C(O)C(Cl)(Cl)Cl (stereo unspecified),inactive
16,CCCCOC(=O)[C@@H](C)Oc1ccc(Oc2ccc(C#N)cc2F)cc1,inactive
